From PubChem BioAssay AID687014 (The Scripps Research Institute Molecular Screening Center, 2013)
Among all 370,000 compounds or so, about 6,800 (1.8%) were called active. For the sample, actives were picked, then their nearest neighbours and some compounds at random. Values without a mark were called inactive.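 The calls were made as follows: active = activation above a cutoff set at the mean of all screened compounds plus 3 SD (cut at about 10% in these data); inactive = the rest.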

system: Nuclear hormone receptor DAF-12 (Heterodera glycines), GAL4 fusion; experiment: hgDAF-12 GAL4 fusion reporter activation – cell-based, luminescence, HEK293, UAS-luciferase, primary screen (AID 687014); settings: HEK293 GAL4-hgDAF12 UAS-luciferase reporter, agonist luminescence; at 6.8 µM; stronger effect = higher value; normalized to butyrate control;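 also: 0% = DMSO wells and 100% = sodium butyrate wells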

Row | Structure (SMILES) | activation
1 | O=C(/C=C/c1ccc2c(c1)OCCO2)c1ccc(O)cc1 | 11.8% (active)
2 | Cc1cc(Cl)ccc1-c1nc(NCCN(C)C)nc2ccsc12 | 1.09%
3 | CCOc1ccc(-c2nnc(-c3ccco3)o2)cc1 | 13.6% (active)
4 | C=CCN1C(=O)[C@@H](CC(=O)NCCCCc2ccccc2)[C@]2(C(=O)OCC)CCCCC/C=C/12 | 2.01%
5 | O=C(Nc1ccccc1Cl)c1ccc2nsnc2c1 | 12.6% (active)
6 | COc1ccc(OC)c(CNC(=O)Cn2nc(C)c3c(C)n(-c4ccc(C)cc4)nc3c2=O)c1 | -2.32%
7 | O=C(COC(=O)c1cnc(Cl)c(Cl)c1)NCc1ccco1 | -3.41%
8 | Cc1cc(C)n2ncc(C(=O)Nc3ccc4c(c3)OCCO4)c2n1 | 4.4%
9 | CSc1ccc(/C=N/NC(=O)c2cccc(Cl)c2)cc1 | 15.8% (active)
10 | CCC(=O)Nc1ccc2c(c1)C(=O)N(C)[C@H]1CC[C@H](CC(=O)NCCOC)O[C@@H]1CO2 | -3.11%
11 | C/C(=N/NC(=O)c1ccn(C)n1)c1ccncc1 | 7.12%
12 | CCC(c1ccc(NC(=O)OC(C)(C)C)cc1)c1cc(OC)cc(OC)c1 (centres undefined) | -1.91%
13 | COC(=O)c1cc(S(=O)(=O)N2CCN(c3ccccc3C)CC2)cn1C | -4.6%
14 | COc1ccccc1-c1cc(C(=O)N2CCCCC2)no1 | 11.7% (active)
15 | CN(Cc1c(F)cccc1Cl)C(=O)CNC(=O)c1ccc2c(c1)OCO2 | 7.57%
16 | N#Cc1c(NCCO)ccc([N+](=O)[O-])c1NCCO | -1.17%
17 | COC(=O)c1ccc(NC(=S)Nc2cccc(C)n2)cc1 | 1.63%
18 | S=C(c1ccc(-c2ccccc2)o1)N1CCCCC1 | 19.9% (active)
19 | CCOc1ccc(N2CC(C(=O)NCc3ccccn3)CC2=O)cc1 (centres undefined) | -1.47%
20 | O=[N+]([O-])c1cc2ccccc2nc1-c1ccccc1 | 4.98%

Row | Structure (SMILES) | activation
21 | C/C(=N\Nc1ccc(Cl)nn1)c1ccccc1O | 1.05%
22 | C=CCN(C)CC#Cc1ccccc1 | -1.36%
23 | Cc1ccc(C(=O)NNC2=Nc3cc([N+](=O)[O-])ccc3OC2)cc1 | 4.07%
24 | CCOC(=O)C1CCN(C(=O)COC(=O)C2CCN(S(=O)(=O)c3ccc4c(c3)OCCO4)CC2)CC1 | 1.65%
25 | COC(=O)c1c(-c2ccc(OC)cc2)c2c(c3c4ccccc4n(S(=O)(=O)c4ccc(C)cc4)c13)C(=O)N(C)C2 | -0.11%
26 | Cc1ccc(-n2c(SCC(=O)Nc3ccc(S(=O)(=O)Nc4nccs4)cc3)nnc2-c2cccnc2)cc1 | -1%
27 | O=c1oc2ccccc2cc1-c1cn(-c2ccccc2)c(=S)[nH]1 | -16.8%
28 | Cc1ccnc(N2C(=O)c3ccc([N+](=O)[O-])cc3C2=O)c1 | 0.65%
29 | C=CS(=O)(=O)N(Cc1nnn(Cc2ccccc2)c1Br)[C@H](C(=O)OC)C(C)C | -3.42%
30 | CCOC(=O)c1csc(NC(=O)C2CCCN(S(=O)(=O)c3ccc(Cl)s3)C2)n1 (centres undefined) | -0.73%
31 | c1ccc(Nc2nc(-c3ccncc3)cs2)nc1 | 14.5% (active)
32 | CCC1([N+](=O)[O-])COC(c2ccc(C)cc2)OC1 (centres undefined) | 1.83%
33 | CCOC(=O)[C@]12CCCCC/C=C\1N(Cc1ccc(OC)cc1)C(=O)[C@H]2CC(=O)NCc1ccc(C)o1 | -1.27%
34 | Fc1ccccc1-c1cc2cc3c(cc2cn1)OCO3 | 16.3% (active)
35 | O=C(CSc1nnnn1C1CCCC1)N1CCCCC1 | 11.8% (active)
36 | COCCNC(=O)Cn1cc2c(n1)CCCCC2 | 0.5%
37 | COc1cccc(-c2nnc(N(C)C(=O)c3ccno3)s2)c1 | 3.08%
38 | C=CCN1[C@@H](Cc2ccccc2)COc2cccc(N3CCSCC3)c2S1(=O)=O | 3.43%
39 | O=C(Nc1cc(F)cc(F)c1)OC1CCC12CCC(c1ccccc1)CC2 (centres undefined) | 2.34%
40 | Clc1ccc(-n2c(SC/C=C/c3ccccc3)nnc2-c2ccco2)cc1 | -0.13%

Row | Structure (SMILES) | activation
41 | CC1CCN(C(=O)CCNC(=O)c2ccccc2)CC1 | 2.11%
42 | O=C(c1cc(-c2ccccc2O)on1)N1CCCC1 | 13.1% (active)
43 | Cc1ccc2nc(-c3cccnc3)c(NC3CCCC3)n2c1 | -2.27%
44 | COc1ccc(CNC(=O)COC(=O)c2c(C)nn(-c3ccccc3)c2C)cc1OC | -3.17%
45 | CC(C)=CCc1c(O)c(CC=C(C)C)c2occ(-c3ccc(O)cc3)c(=O)c2c1O | 1.09%
46 | COc1ccc(C2=NN(C(=O)c3ccccc3C(=O)O)C(c3ccccc3O)C2)cc1 (centres undefined) | 16.4% (active)
47 | O=C(NCc1ccco1)c1ccc(NS(=O)(=O)c2cccc([N+](=O)[O-])c2)cc1 | 0.98%
48 | O=C(NCc1ccc(Cl)cc1)C1CCCN(c2nc3ccccc3o2)C1 (centres undefined) | -0.62%
49 | Fc1ccccc1OCCSc1nc2ccccc2o1 | 3.51%
50 | N#CCSc1nc2ccc(N3CCOCC3)cc2c(=O)n1CCc1ccccc1 | -1.34%
51 | COc1ccc(N2CCN(C(=S)Nc3ccc(S(N)(=O)=O)cc3)CC2)cc1 | -4.74%
52 | CN(CCO)c1cccc2c1S(=O)(=O)N(Cc1cn(Cc3ccc(C(F)(F)F)cc3)nn1)Cc1ccccc1O2 | 4.36%
53 | Cc1cc(Br)ccc1NC(=S)NC1CCCC1 | 1.25%
54 | O=C(CN1CCc2cc3c(cc2C1)OCCCO3)Nc1ccccc1 | -3.88%
55 | CCc1ccc2oc(-c3ccc(N)cc3)nc2c1 | 15.5% (active)
56 | COc1cc(/C=C/C(=O)n2cnc3ccccc32)cc(OC)c1OC | -6.48%
57 | CC(C)Oc1ccc(/C=C(\NC(=O)/C=C/c2ccco2)C(=O)NCCc2nc3ccccc3[nH]2)cc1 | -4.59%
58 | COc1ccc(OC)c(/C=C/C(=O)c2ccc3c(c2)OCO3)c1 | -2.94%
59 | O=C(NC1CCCCCC1)C1CCN(C(=O)c2ccc(Cl)cc2)CC1 | -2.28%
